Experimental data as given in PubChem BioAssay.
Active and inactive are the calls of the source.

Assays:
Albumin (Bos taurus) = Albumin (Bos taurus) (UniProt P02769); assay: bovine serum albumin binders on microarray, profiling panel, artefact control for SMM control protein annotation, biochemical, small-molecule microarray, Alexa647 label, 635/667 nm fluorescence (AID 1118); settings: BSA-A647 binding, fluorescence 635 nm, higher = more signal;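 also: score merges 667 nm emission intensity and signal-to-noise per printed compound spot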
Sequence of Albumin (Bos taurus) (P02769 whole entry, looked up): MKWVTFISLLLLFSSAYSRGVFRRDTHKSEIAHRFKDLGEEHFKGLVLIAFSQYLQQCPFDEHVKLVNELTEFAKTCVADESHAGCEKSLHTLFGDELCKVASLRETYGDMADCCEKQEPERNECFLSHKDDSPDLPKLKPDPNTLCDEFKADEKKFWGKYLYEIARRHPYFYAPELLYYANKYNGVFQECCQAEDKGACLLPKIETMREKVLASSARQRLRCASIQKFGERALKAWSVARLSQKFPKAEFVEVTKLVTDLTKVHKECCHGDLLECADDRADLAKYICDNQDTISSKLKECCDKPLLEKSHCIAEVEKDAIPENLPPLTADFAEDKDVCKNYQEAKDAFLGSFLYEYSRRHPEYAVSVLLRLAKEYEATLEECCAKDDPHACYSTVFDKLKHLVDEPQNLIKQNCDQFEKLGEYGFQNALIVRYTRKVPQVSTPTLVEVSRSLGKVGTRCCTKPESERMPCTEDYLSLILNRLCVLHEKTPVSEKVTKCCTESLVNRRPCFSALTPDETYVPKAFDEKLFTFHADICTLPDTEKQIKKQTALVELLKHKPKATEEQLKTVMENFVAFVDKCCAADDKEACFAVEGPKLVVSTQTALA

[1] = small-molecule microarray binders of probe aXIP, primary screen, biochemical, NeuroSMM set, 635/667 nm fluorescence (AID 1119); settings: higher = more signal, called active from +8 up or from −8 down;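 also: probe is the protein aXip251-270 applied at 1 µg/mL to compound-printed slides; binding of probe to printed compounds measured as 667 nm fluorescence plus signal to noise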
[2] = small-molecule binders of probe aNOTCH3, primary screen, biochemical, small-molecule microarray, 635/667 nm fluorescence (AID 1120); settings: higher = more signal;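 also: probe is a biotin-tagged antibody raised against NOTCH3 rather than NOTCH3 protein; score merges spot fluorescence near 667 nm with spot signal to noise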
[3] = small-molecule binders of probe aNOTCH2, primary screen, biochemical, small-molecule microarray, 635/667 nm fluorescence (AID 1121); settings: higher = more signal;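 also: score merges feature fluorescence read at 667 nm with its signal to noise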
[4] = target: Carbonic anhydrase 2 (Homo sapiens) (UniProt P00918); assay: CAII small-molecule binders, profiling panel, biochemical, small-molecule microarray, Alexa647-labelled CAII (AID 1122); settings: CAII-A647 binding fluorescence, higher = more signal
[5] = COS7 lysate on small-molecule microarray, probe aHis, 635 nm (AID 1123); settings: COS7 cell lysate, fluorescence, higher = more signal;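 also: z-score combines 667nm fluorescence intensity with signal-to-noise per printed compound spot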
[6] = compound binding in COS7 lysate, probe aLAP1, primary screen, cell lysate, small-molecule microarray (AID 1124); settings: probe aLAP1, fluorescence, higher = more signal;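 also: lysate comes from COS7 cells expressing LAP1 and is applied at 0.3 µg/mL; score merges spot fluorescence near 667 nm with signal-to-noise over triplicate slides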
Sam68 (KHDRBS1) = assay: Sam68 small-molecule binders, primary screen, biochemical, small-molecule microarray, 635 nm fluorescence (AID 1125); settings: small-molecule microarray binding, higher = more signal;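 also: score merges 667 nm channel intensity with signal to noise over triplicate slides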
[7] = test system: Chordin-like protein 2 (CHRDL2); assay: CHRDL2 small-molecule binders, primary screen, biochemical, small-molecule microarray, 635 nm fluorescence (AID 1126); settings: small-molecule microarray binding, fluorescence 635 nm; higher = more signal;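 also: printed compound slides probed with Chrdl2 protein at 4 µg/mL for 1 h at 4 C; score merges 667 nm emission intensity with signal to noise over three replicate slides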
[8] = target: Concanavalin-A (Canavalia ensiformis) (UniProt P02866); assay: ConA small-molecule binders, primary screen, artefact control for SMM control protein annotation, biochemical, small-molecule microarray, Alexa647 label, 635 nm (AID 1127); settings: ConA-A647 binding fluorescence, higher = more signal;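 also: z combines 667 nm emission intensity with signal-to-noise across three replicate slides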
Sequence of Concanavalin-A (Canavalia ensiformis) (P02866 whole entry, looked up): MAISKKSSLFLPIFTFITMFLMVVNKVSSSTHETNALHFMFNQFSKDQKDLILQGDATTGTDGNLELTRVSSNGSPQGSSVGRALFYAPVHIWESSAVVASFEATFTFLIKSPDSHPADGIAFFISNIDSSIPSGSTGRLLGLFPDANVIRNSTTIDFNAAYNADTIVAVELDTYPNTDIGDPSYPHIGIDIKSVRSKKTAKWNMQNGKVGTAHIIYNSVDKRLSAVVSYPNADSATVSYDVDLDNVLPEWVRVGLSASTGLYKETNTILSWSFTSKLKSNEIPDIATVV

[9] = anti-His antibody binders, primary screen, artefact control for SMM control protein annotation, biochemical, small-molecule microarray, 635 nm fluorescence (AID 1128); settings: anti-His Alexa647 antibody binding, higher = more signal;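 also: score merges feature fluorescence with signal-to-noise for each printed compound spot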
[10] = test system: Human papillomavirus type 1a E7 protein (residues 1-88); assay: HPV1a E7 small-molecule binders, primary screen, biochemical, small-molecule microarray, residues 1-88, 635 nm (AID 1129); settings: small-molecule microarray binding, fluorescence 635 nm; higher = more signal
[11] = target: Focal adhesion kinase 1 (Homo sapiens) (UniProt Q05397); assay: small-molecule microarray binders of FAK, primary screen, biochemical, 635/667 nm fluorescence, BSA, DTT (AID 1130); settings: PTK2 binding, 635 nm fluorescence, higher = more signal;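 also: composite of spot emission at 667 nm and signal to noise over triplicate slides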
Sequence of Focal adhesion kinase 1 (Homo sapiens) (Q05397 whole entry, looked up): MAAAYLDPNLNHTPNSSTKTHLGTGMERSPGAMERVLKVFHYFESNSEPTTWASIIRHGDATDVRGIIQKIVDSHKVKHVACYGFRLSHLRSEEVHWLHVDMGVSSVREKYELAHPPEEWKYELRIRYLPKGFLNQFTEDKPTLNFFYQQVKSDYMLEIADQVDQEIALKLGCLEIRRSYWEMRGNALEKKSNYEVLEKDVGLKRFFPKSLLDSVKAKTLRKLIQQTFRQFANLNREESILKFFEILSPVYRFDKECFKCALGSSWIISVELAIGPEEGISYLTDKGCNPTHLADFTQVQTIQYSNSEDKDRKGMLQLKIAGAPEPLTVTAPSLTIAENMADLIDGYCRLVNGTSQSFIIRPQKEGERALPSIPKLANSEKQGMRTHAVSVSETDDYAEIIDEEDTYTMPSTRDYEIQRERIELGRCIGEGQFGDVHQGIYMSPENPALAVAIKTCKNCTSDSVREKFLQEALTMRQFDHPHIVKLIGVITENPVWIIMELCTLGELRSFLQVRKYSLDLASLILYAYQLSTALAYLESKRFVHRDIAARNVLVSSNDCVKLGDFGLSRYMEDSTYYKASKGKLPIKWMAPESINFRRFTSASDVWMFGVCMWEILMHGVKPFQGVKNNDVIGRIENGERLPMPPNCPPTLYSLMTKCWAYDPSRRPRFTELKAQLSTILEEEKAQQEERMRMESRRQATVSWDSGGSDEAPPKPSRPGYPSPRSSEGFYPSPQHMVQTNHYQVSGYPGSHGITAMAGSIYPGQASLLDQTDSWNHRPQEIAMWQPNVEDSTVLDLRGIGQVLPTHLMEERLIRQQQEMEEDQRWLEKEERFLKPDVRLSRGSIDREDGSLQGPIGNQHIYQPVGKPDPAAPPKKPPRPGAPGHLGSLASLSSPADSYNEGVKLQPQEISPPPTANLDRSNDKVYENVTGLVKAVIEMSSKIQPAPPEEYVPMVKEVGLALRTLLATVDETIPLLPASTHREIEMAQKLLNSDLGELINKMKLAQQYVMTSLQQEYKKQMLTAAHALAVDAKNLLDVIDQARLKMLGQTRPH

[12] = test system: Fibrinogen (Alexa647-labelled); assay: fibrinogen binders on compound microarrays, profiling panel, artefact control for SMM control-protein annotation, biochemical, small-molecule microarray, 635/667 nm fluorescence (AID 1131); settings: fibrinogen-A647 binding fluorescence, higher = more signal;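 also: z-score merges 667 nm fluorescence with per-spot signal-to-noise over triplicate slides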
[13] = target: Follistatin (Homo sapiens) (UniProt P19883); assay: follistatin binders on small-molecule microarrays, primary screen, biochemical, small-molecule microarray, 635/667 nm fluorescence (AID 1132); settings: FST binding, 635 nm fluorescence, higher = more signal
Sequence of Follistatin (Homo sapiens) (P19883 whole entry, looked up): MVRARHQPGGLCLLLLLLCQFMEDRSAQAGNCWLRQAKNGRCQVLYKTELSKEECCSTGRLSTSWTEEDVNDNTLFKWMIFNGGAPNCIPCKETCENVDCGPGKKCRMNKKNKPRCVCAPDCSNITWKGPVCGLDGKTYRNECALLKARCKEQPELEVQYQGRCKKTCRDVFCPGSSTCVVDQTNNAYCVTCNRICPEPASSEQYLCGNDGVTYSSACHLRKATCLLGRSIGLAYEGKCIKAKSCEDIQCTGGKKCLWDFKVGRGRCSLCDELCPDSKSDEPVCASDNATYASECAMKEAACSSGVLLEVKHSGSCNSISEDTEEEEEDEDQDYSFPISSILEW

[14] = target: Fibroblast growth factor 2 (Homo sapiens) (UniProt P09038); assay: FGF2 binders on small-molecule microarrays, primary screen, biochemical, small-molecule microarray, 635/667 nm fluorescence (AID 1133); settings: small-molecule microarray binding, FGF2, fluorescence 635/667; higher = more signal
Sequence of Fibroblast growth factor 2 (Homo sapiens) (P09038 whole entry, looked up): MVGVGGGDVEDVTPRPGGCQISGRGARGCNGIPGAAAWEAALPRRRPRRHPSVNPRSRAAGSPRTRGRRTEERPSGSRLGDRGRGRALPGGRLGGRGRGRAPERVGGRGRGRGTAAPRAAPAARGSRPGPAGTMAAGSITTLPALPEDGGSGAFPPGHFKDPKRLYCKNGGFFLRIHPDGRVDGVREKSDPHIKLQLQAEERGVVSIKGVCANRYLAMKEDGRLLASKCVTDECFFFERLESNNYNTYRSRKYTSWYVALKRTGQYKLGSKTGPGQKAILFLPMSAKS

[15] = mitochondrial membrane potential change in A549 cells, profiling panel, cell-based, JC-1 fluorescence, basal, 24 h, 100 nL (AID 1138); settings: higher = more signal;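 also: A549 lung adenocarcinoma cells under basal conditions with no added stimulus; test concentration not given here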
Lefty1 = Lefty1 binders on small-molecule microarrays, primary screen, biochemical, small-molecule microarray, 635/667 nm fluorescence (AID 1139); settings: small-molecule microarray binding, fluorescence 635/667; higher = more signal
[16] = test system: wheat germ agglutinin (Triticum aestivum), Alexa647-labelled; assay: wheat germ agglutinin binders on compound microarrays, profiling panel, artefact control for SMM control-protein annotation, biochemical, small-molecule microarray, 635/667 nm fluorescence (AID 1140); settings: WGA-A647 binding, 635 nm fluorescence, higher = more signal;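 also: score merges 667 nm feature emission with signal to noise over triplicate slides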
[17] = target: Luciferin 4-monooxygenase (Photinus pyralis) (UniProt P08659); assay: firefly luciferase enzyme inhibitors, primary screen, biochemical, luminescence, purified enzyme, 2006 set (AID 1141); settings: SteadyGlo luminescence, 30 min, higher = more signal, called active from +8 up or from −8 down;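 also: cell-free assay with purified firefly luciferase at 100 ng per well in PBS; test concentration not given here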
Sequence of Luciferin 4-monooxygenase (Photinus pyralis) (P08659 whole entry, looked up): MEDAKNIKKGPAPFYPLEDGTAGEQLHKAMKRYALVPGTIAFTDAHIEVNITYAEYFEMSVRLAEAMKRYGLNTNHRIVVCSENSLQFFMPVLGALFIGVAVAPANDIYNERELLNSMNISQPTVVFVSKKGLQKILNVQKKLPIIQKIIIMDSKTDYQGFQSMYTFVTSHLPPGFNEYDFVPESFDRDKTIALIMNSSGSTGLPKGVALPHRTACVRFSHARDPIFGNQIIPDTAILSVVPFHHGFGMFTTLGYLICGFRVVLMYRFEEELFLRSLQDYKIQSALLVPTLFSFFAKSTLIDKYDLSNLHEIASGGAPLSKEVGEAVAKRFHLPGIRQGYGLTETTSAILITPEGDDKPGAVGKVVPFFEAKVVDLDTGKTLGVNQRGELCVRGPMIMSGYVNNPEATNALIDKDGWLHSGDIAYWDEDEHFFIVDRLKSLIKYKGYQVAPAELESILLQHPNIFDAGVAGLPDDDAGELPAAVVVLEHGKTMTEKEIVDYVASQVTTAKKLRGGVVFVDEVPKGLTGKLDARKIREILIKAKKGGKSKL

Row | Compound | composite z-score (Albumin (Bos taurus)) | composite Z-score [1] | composite z-score [2] | composite z-score [3] | composite z-score [4] | composite z-score [5] | composite z-score [6] | composite z-score (Sam68 (KHDRBS1)) | composite z-score [7] | composite z-score [8] | composite z-score [9] | composite z-score [10] | composite z-score [11] | composite z-score [12] | composite z-score [13] | composite z-score [14] | z-score [15] | composite z-score (Lefty1) | composite z-score [16] | z-score [17]
1 | CCOC(=O)CCN1C(=O)[C@H]2[C@H]3[C@H](O)[C@H](O)CC(=NNC(=O)OCc4ccccc4)[C@H]3CC[C@H]2C1=O | -0.914 | 0.734 (inactive) | 0.232 | -0.0309 | -0.67 | -1.26 | -0.0688 | -1.01 | 1.4 | -0.636 | -0.954 | -0.746 | -0.355 | -0.714 | 0.44 | 0.386 | -0.674 | 0.742 | -0.547 | 0.292 (inactive)
2 | O=C1C[C@@H](O)[C@@H](O)[C@@H]2[C@@H]3C(=O)N(Cc4ccccc4)C(=O)[C@@H]3CC[C@H]12 | -0.0028 | -0.082 (inactive) | 0.111 | -0.107 | 0.213 | -0.0842 | 0.23 | 0.184 | 0.415 | 0.941 | 0.0747 | 0.467 | 0.141 | 0.872 | 0.967 | 0.347 | -0.579 | 0.329 | 0.565 | 0.675 (inactive)
3 | CON=C1c2cc(OC)ccc2O[C@H](c2cccc(OC)c2)[C@H]1O | -0.181 | 0.133 (inactive) | 0.123 | 0.0267 | 0.11 | 0.275 | 0.332 | 0.415 | 0.707 | 0.267 | 0.293 | 0.416 | 0.197 | 0.273 | 0.587 | 0.675 | 0.314 | 0.6 | 0.208 | -2.9 (inactive)
4 | CC(C)CON=C1C[C@@H](O)[C@@H](O)[C@@H]2[C@@H]3C(=O)N(Cc4ccccc4)C(=O)[C@@H]3CC[C@H]12 | 0.428 | -0.288 (inactive) | -0.0679 | -0.122 | 0.0889 | 0.211 | -0.366 | 0.51 | 0.447 | 0.321 | 0.247 | 0.502 | 0.052 | 0.666 | 0.363 | 0.474 | -1.03 | 0.669 | 0.134 | 1.14 (inactive)
5 | OC[C@H]1O[C@H](C#Cc2ccccc2)C=C[C@@H]1O | 0.475 | 0.131 (inactive) | -0.0647 | -0.101 | -0.0795 | 0.171 | -0.647 | 0.0701 | 0.622 | 0.341 | -0.0558 | 0.202 | 0.0213 | 0.624 | 0.634 | 0.147 | 0.462 | 0.409 | 0.189 | -1.47 (inactive)
6 | COc1ccc(OC[C@@H]2CC3[C@@H](c4ccc(Br)cc4)[C@H](C)CC[C@H]3C(=O)O2)cc1 (stereo not given in full) | 0.733 | -0.644 (inactive) | -0.023 | -0.18 | -0.117 | -0.037 | 0.196 | -0.218 | 0.584 | -0.758 | -1.08 | -0.291 | -0.0102 | 0.563 | 0.57 | 0.29 | -0.296 | 0.74 | 0.282 | 0.294 (inactive)
7 | CC(CCC(=O)OC[C@H]1O[C@H](C#Cc2ccccc2)C=C[C@@H]1Oc1ccc(C)cc1)=NOC(C)CN1CCCCc2nc(C)c(C)cc21 (stereo not given in full) | 0.473 | 1.48 (inactive) | -0.0377 | 0.161 | 0.346 | 0.938 | 0.214 | 0.313 | -0.168 | -0.207 | -0.578 | 0.203 | 0.603 | -0.626 | -0.463 | -0.426 | 0.856 | -0.034 | 0.222 | 1.08 (inactive)
8 | CO[C@@H]1COC(=O)CC=C[C@H](C)[C@H](OC)COC(=O)[C@@H]2CCCN2C(=O)CC=C[C@H]1C | -0.568 | 0.598 (inactive) | -0.116 | -0.154 | -0.623 | -0.301 | 0.569 | 0.442 | 1.44 | -0.371 | -0.51 | -0.838 | -0.226 | -2.24 | 1.38 | 1.69 | -0.213 | 1.45 | -1.11 | -0.577 (inactive)
9 | C[C@]12CCC3c4ccc(OCC5CO5)cc4CCC3C1CC[C@@H]2O (stereo not given in full) | 0.754 | 0.257 (inactive) | -0.0932 | 0.0365 | 0.646 | 0.528 | 0.414 | 0.759 | 0.118 | 0.961 | 1.19 | 1.14 | 0.492 | 1 | 0.137 | -0.2 | 4.51 | -0.005 | 1.05 | -0.466 (inactive)
